Hits are enriched below; roughly 4.8% of the tested compounds scored in any of these assays.
CSC inhib – cancer stem cell viability inhibitors, primary screen, luminescence; cancer stem cell-like cells viability; inhibition, % at 7.5 µM; actives 1.1% (n = 300,000); in the data active = inhibition above about 75%; inconclusive = no clear call, values can overlap the other calls; tested in HMLE shEcad cells
MPTP inh – mitochondrial permeability transition pore inhibitors, primary screen, biochemical, isolated mouse mitochondria, absorbance | inhibition, % at 10 µM | Ca2+ swelling absorbance, 30 min | actives 1.4% (n = 360,000);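 active = inhibition of 50% or more, scaled per plate between neutral and stimulator controls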
Mdm2 MdmX PPI – inhibitors of human Mdm2-MdmX association, primary screen, cell-based, luminescence, split luciferase, SaOS-2, uHTS; Protein Mdm4 (Homo sapiens) + E3 ubiquitin-protein ligase Mdm2 (Homo sapiens), …; SaOS-2 split-luciferase Mdm2/MdmX complementation; inhibition, % at 8 µM; actives 3% (n = 330,000); AID 485346, 2010;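 active = inhibition of at least 50% at 8 µM in the primary screen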
Calb FLC – C. albicans growth inhibition with fluconazole, primary screen, CaCi-2 strain, Alamar Blue fluorescence. C. albicans CaCi-2 (fluconazole-resistant clinical isolate) + fluconazole, 48 h. growth inhibition, % (test concentration not listed). actives 0.57% (n = 300,000). AID 1979, 2009;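 active = growth inhibition above about 58% in most replicates, limit read from the data, passing the limit was not always enough; inconclusive = exactly half the replicates above a set limit; inactive = most replicates below a set limit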;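 note: all wells also contain fluconazole at 8 µg/ml as a sub-toxic cotreatment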
Beta cell apopt – inhibitors of cytokine-induced beta cell apoptosis, primary screen, luminescence | AID 435005, 2010 | actives 0.8% (n = 300,000) | protection from apoptosis, % (no concentration beside the values) | INS-1E cytokine-induced death, ATP luminescence, 48 h; percent of positive-control rescue, neutral wells zero;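 active = Every replicate reaches about 75%, or at least half do and their mean reaches it too, limit read from the data; inconclusive = At least half of replicates reach the limit but their mean does not; inactive = Under half of replicates reach the limit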;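 note: higher means more ATP so stronger rescue from cytokine killing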
Mdm2-MdmX conf – Mdm2-MdmX complex disruptors, retested hits, confirmation, luminescence, single concentration. shares compounds with Mdm2 MdmX PPI. Mdm2-MdmX binding, luminescent assay. inhibition, % at 8 µM. actives 55% (n = 10,000); in the data active = inhibition above about 40%
FLuc counter – full-length luciferase signal inhibition, confirmation, counter-screen for Mdm2/MdmX interaction inhibitor project, cell-based, single concentration, SaOS-2; shares compounds with Mdm2 MdmX PPI; SaOS-2 full-length luciferase counterscreen, luminescence; inhibition, % at 8 µM; actives 77% (n = 6,200);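 active = mean inhibition at 8 µM reaching about 37%, which flags the compound as non-specific, limit read from the data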;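 note: p53-null SaOS-2 cells with luciferase driven by a doxycycline-inducible promoter; compound on cells about two nights before reading with doxycycline added after day one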
Numbers stand for hits; - = inactive; ? = inconclusive; . = no result shown.

SMILES	CSC inhib	MPTP inh	Mdm2 MdmX PPI	Calb FLC	Beta cell apopt	Mdm2-MdmX conf	FLuc counter
COc1ccc(C(=O)N(Cc2ccccc2)Cc2cc3cc4c(cc3[nH]c2=O)OCCO4)cc1	-	-	51	-	-	65	51
COc1ccc(CNCCC(c2ccccc2)c2ccc3c(c2)OCO3)cc1 (stereo not drawn)	-	-	67	-	85	-	.
COC(=O)C1=C(C)N(Cc2ccccc2)C(=NCCc2cccnc2)N[C@H]1c1ccc(Br)cc1	-	-	85	.	-	47	54
CCOC(=O)Cn1c(-c2nonc2NC(=O)c2ccccc2F)nc2ccccc21	-	-	91	-	-	93	-
C/C(=N\Nc1ccc(C)c(Cl)c1)c1ccncc1	-	-	-	-	-	.	.
O=S1(=O)N[C@H](Cc2ccccc2)COc2cccc(N3CCSCC3)c21	.	-	.	.	.	.	.
COc1ccc(C(C(=O)NC2CCCC2)N(C(=O)c2snc(-c3ccc(F)cc3)c2N)c2cccc(F)c2)cc1 (stereo not drawn)	-	-	62	-	-	-	.
C/C(=N\NC(=O)CSc1nc(C)cc(C)n1)c1ccc([N+](=O)[O-])cc1	-	-	-	-	-	.	.
CCCc1ccc(C(O)c2ncc(-c3cccc(C)c3)[nH]2)cc1 (stereo not drawn)	.	-	.	.	.	.	.
CCCCCCSc1ccc([C@H]2N[C@@](C)(C(=O)OC)[C@H]3C(=O)N(C)C(=O)[C@@H]23)cc1	-	-	-	-	-	.	.
Cc1nc(Nc2nc3c(c(=O)[nH]2)CCC3)nc2ccccc12	-	-	65	-	-	88	-
Cc1ccc(NC(=O)c2cc(C)n(-c3ccccc3)c2C)cc1	-	-	77	-	-	84	41
O=C(Nc1nnc(SCC(=O)N2CCCCC2)s1)c1c(F)cccc1F	.	-	-	-	-	.	.
COc1ccc(C(=O)COC(=O)c2nc3nccc(C)n3n2)cc1F	.	-	-	.	-	.	.
CCOC(=O)c1[nH]c2c(c1C)C(=O)CC(c1ccc(F)cc1)C2 (stereo not drawn)	-	-	58.9	-	-	54.0	63.3
C/C(=N\Nc1ncnc2sc(C)c(C)c12)c1ccccn1	.	-	99	-	98	61	77
O=C(Nc1ccc2c(c1)OCCO2)c1cccc2nc3ccccc3nc12	83	-	78	-	-	57	-
Cc1ccccc1OCC(=O)Nc1ccccc1N1CCOCC1	-	-	50	-	-	-	.
CC(=O)C(C(C)=O)c1c(Cl)c(O)c(O)c2c(C(=O)c3ccccc3)coc12	-	-	60	?	128	-	.
Cc1ccc2nc(NC(=O)c3cccc(-c4cc5ccccc5oc4=O)c3)sc2c1	99	.	81	-	-	68	105
Cc1ccc(S(=O)(=O)/N=C2\C=C(NS(=O)(=O)c3ccccc3)C(=O)c3ccccc32)c(C)c1	.	-	.	.	.	.	.
COc1ccc(-c2oc3c(OC)c(OC)c(OC)c(O)c3c(=O)c2OC)cc1OC	-	-	79	-	-	87	47
CN(C)CCNc1ncnc2c1ncn2[C@H]1CN(Cc2cccs2)C[C@@H](CO)O1	.	-	.	.	.	.	.
COc1ccc(C2=Nn3c(nnc3-c3cc(C)[nH]n3)SC2)cc1	-	-	60	-	-	41	100
COc1cccc(-c2cnc(C(O)c3ccc(Cl)c(Cl)c3)[nH]2)c1 (stereo not drawn)	.	-	.	.	.	.	.
SMILES	CSC inhib	MPTP inh	Mdm2 MdmX PPI	Calb FLC	Beta cell apopt	Mdm2-MdmX conf	FLuc counter
Cc1ccc(Cn2cc(CN3CC(N4CCN(C5CCN(C)CC5)CC4)CS3(=O)=O)nn2)cc1 (stereo not drawn)	.	-	.	.	.	.	.
COc1cc(/C=C/C(=O)N2C(=O)c3cccc(N)c3C2=O)cc(OC)c1OC	.	-	71	-	-	58	79
O=S1(=O)CCN(Cc2ccncc2)CC1	.	-	.	.	.	.	.
Nc1nccc(-c2ccc(-n3cnc4ccccc43)cc2)n1	.	-	70	-	-	56	-
O=C(O)COc1ccccc1C=NNC(=O)c1ccccc1NS(=O)(=O)c1cccs1	-	-	-	.	-	.	.
COc1cc(/C=C(\C#N)c2ccccn2)ccc1OCc1ccccc1Cl	-	-	.	.	-	.	.
CCCn1c(N2CCN(CC(=O)c3c(C)n(C)c4ccc(OC)cc34)CC2)nc2c1c(=O)[nH]c(=O)n2C	.	-	54.8	-	.	-	.
Cc1ccc(Sc2ccc([N+](=O)[O-])cc2[N+](=O)[O-])nc1	-	-	-	-	-	.	.
Cc1cc2oc(=O)cc(C)c2cc1NC(=O)CCl	-	-	58	-	-	-	.
Cc1[nH]c2ccccc2c1C(C#N)(C#N)C1C(=O)c2ccccc2C1=O	-	-	61.3	-	-	43.1	-
CC[C@]12c3[nH]c4ccc(OC)cc4c3CCN1C(=O)C(CC(=O)NCC13CC4CC(CC(C4)C1)C3)C[C@@H]2C(=O)N1CCN(C(=O)c2ccco2)CC1 (stereo partly drawn)	.	-	-	.	.	.	.
CC(C)c1ccc(NC(=O)CSc2nc(=O)n(CCCN3CCOCC3)c3c2CCCC3)cc1	-	-	-	-	.	.	.
COCCNC(=O)/C(C#N)=C/C=C/c1ccccc1[N+](=O)[O-]	-	-	53	-	-	54	-
Oc1c(Cl)cc(Cl)cc1Sc1cc(Cl)cc(Cl)c1O	120.2	.	99.6	.	-	91.8	-
CC(C)CCNC(=O)Nc1ccc2c(c1)N(C)C(=O)CS2	-	-	-	-	-	.	.
CCC(=N\NC(=O)COc1ccccc1OC)/C(CC)=N/NC(=O)COc1ccccc1OC	-	-	-	.	-	.	.
COc1ccc(CN(C2CC2)S(=O)(=O)c2ccccc2Br)cc1	.	-	51	.	.	-	.
O=C(NCCc1c[nH]c2ccccc12)C(=O)NCC1OCCN1S(=O)(=O)c1ccc(Cl)cc1 (stereo not drawn)	-	-	51	-	-	49	37
CC[C@H](CO)Nc1nc(Nc2cccc(Cl)c2)c2ncn(C(C)C)c2n1	82	-	90	-	-	71	40
CCN(Cc1ccc(Cl)s1)C(=O)c1cccc(OCc2c(C)noc2C)c1	-	-	-	.	-	.	.

Screening results from PubChem BioAssay.
